hERG WT inh: inhibitors of human wildtype KCNH2 potassium channel | Q12809 | U2OS, BacMam KCNH2, thallium flux FluxOr; hits give low values | activity change, % at 1.84 µM | actives 0.37% (n = 340,000) | AID 720551;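 active = maximum activity change below -70%; inconclusive = maximum activity change between -70% and -50%; inactive = maximum activity change above -50%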
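U2OS cells transduced with wild-type KCNH2 virus are loaded with FluxOr dye for 45 min, and thallium flux is measured in kinetic reads before and after stimulation buffer. Rate constants are normalized to DMSO controls.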
KCNH2 3.1 block: KCNH2 3.1 (human) potassium channel inhibition; U2OS KCNH2 3.1, thallium flux FluxOr; hits give low values; activity change, % (tested at about 1.8 µM); actives 0.95% (n = 340,000); AID 720553;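 active = maximum activity change below -70%; inconclusive = maximum activity change from -70% to -50%; inactive = maximum activity change above -50%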;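 also: thallium influx rate constant from kinetic fluorescence after stimulation buffer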
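U2OS cells transduced with KCNH2 3.1 mutant virus (1.77 x 10^8 /mL, 4 h), plated overnight at 37 C, loaded 45 min with FluxOr dye plus Red40 quencher. Thallium flux rate constant from kinetic reads after stimulation buffer, normalised to controls.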
KB-3-1 tox: kills parental KB-3-1 adenocarcinoma cells; Potency, µM (series often up to 46.1 µM), most hits filed as cytotoxic; AID 1347075; KB-3-1 viability, CellTiter-Glo ATP luminescence, 72 h; actives 1.4% (n = 400,000); also: nearly all actives have a fitted effect of over 60% in size
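Using CellTiter-Glo luminescence, growth of non-resistant KB-3-1 adenocarcinoma cells is assessed 72 h after pin-tool compound addition at 37 °C. Normalized responses across the concentration series yield fitted curves.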
MCF10A rereplic: inducers of DNA re-replication in MCF 10A breast cells; Potency, µM (top dose mostly 46.1 µM), usual class: activators; actives 2.9% (n = 350,000); MCF 10A DNA re-replication, Hoechst nuclear intensity, 48 h; AID 624296; also: nearly all actives have a fitted effect of over 50% in size
SW480 rereplic: DNA re-replication induction in SW480 cells; Potency, µM (doses to about 46.1 µM), actives largely listed as activators; actives 1.8% (n = 340,000); SW480 DNA re-replication, Hoechst DNA content imaging, 48 h; also: nearly all actives have a fitted effect of over 55% in size
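Per well, 250 cells were exposed to pinned compound for 48 hr. Nuclear DNA was visualised with Hoechst (40 min, 37 C) and total object intensity recorded by fluorescence scanning.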
KB-V1 MDR tox: kills drug-selected multidrug resistant KB-V1 cells. KB-V1 MDR cells viability, CellTiter-Glo, 72 h. Potency, µM (top dose mostly 46.1 µM), most hits filed as cytotoxic. actives 3.4% (n = 400,000); also: nearly all actives have a fitted effect of over 60% in size
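Drug-selected KB-V1 cells, grown in DMEM lacking phenol red with 10% FBS, receive compound titrations; after three days at 37 degrees C, surviving cell ATP is quantified by CellTiter-Glo luminescence and responses normalized and curve-fitted.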
Each line names hits and unclear results; the compound was inactive in the other large screens. In the library only some 7.6% were active in any assay of this set; here they are far more common. Unless noted, calls follow the shape of the dose curve; as a rule, active = well fitted curve in the direction sought with a large enough effect; inconclusive = small, poorly fitted or top-dose-only effect, or another doubt; inactive = no such curve, though single readings can be large; an effect the other way counts as inactive or inconclusive.

COc1ccccc1CNS(=O)(=O)c1cc2c3c(c1)C(C)C(=O)N3CCC2 (stereo unspecified)	SW480 rereplic inconclusive
O=C1NC(=S)SC1=Cc1ccc(Cl)cc1	MCF10A rereplic 9.2µM, SW480 rereplic inconclusive
Cc1ccccc1CC(=O)NC1CCCCCC1	SW480 rereplic 0.92µM
Cc1ccc(N(C)C(=O)C2CCCN(c3ncnc4c3nc3n4CCCCC3)C2)cc1C (stereo unspecified)	none (no result: hERG WT inh, KCNH2 3.1 block, MCF10A rereplic, SW480 rereplic)
CCOC(=O)Cc1csc(NC(=O)c2cc(C)c(C)s2)n1	KB-3-1 tox inconclusive, KB-V1 MDR tox 18µM
C=C(C)c1cccc(C(C)(C)NC(=O)Nc2ccccc2OCC)c1	MCF10A rereplic inconclusive
Cc1ccc(NNC(=O)c2snnc2C)cc1Cl	SW480 rereplic 2.3µM
O=C(NCCN1CCN(c2ccccc2)CC1)c1cccn2c(=O)c3cc(Cl)ccc3nc12	KCNH2 3.1 block inconclusive, MCF10A rereplic 4.11µM
Cc1ccc(S(=O)(=O)/N=C(/Nc2ccc([N+](=O)[O-])cc2[N+](=O)[O-])c2ccccc2)cc1	MCF10A rereplic inconclusive, KB-V1 MDR tox 16µM
COC(=O)c1cc(Nc2cc(C)c3c(O)cccc3n2)cc(C(=O)OC)c1	SW480 rereplic inconclusive
O=C(c1ccc(Cl)cc1)C1CCN(C(=O)NC2CCCCC2)CC1	KB-V1 MDR tox 2.31µM
COc1cc(NC(=O)c2ccc([N+](=O)[O-])o2)ccc1NC(=O)c1cccs1	KB-3-1 tox inconclusive, MCF10A rereplic inconclusive, SW480 rereplic 6.5µM
Cc1nc2ccc(S(=O)(=O)N(C)CC(=O)NCc3ccc(N(C)C)cc3)cc2s1	SW480 rereplic inconclusive
CC1CC(C)(C)CC2(C1)NC(=O)N(CC(=O)OCc1ccc(Br)cc1)C2=O (stereo unspecified)	MCF10A rereplic inconclusive, KB-V1 MDR tox 16µM
CCOC(=O)c1oc2ccc(S(=O)(=O)N3CCC(C)CC3)cc2c1C	KB-V1 MDR tox 16µM
CCOc1ccc(-c2nc(-c3ccc(OC)cc3)no2)cc1OCC	KB-V1 MDR tox 13µM
CCN(c1ccccc1)S(=O)(=O)c1ccc(-c2cc(C)no2)s1	KB-3-1 tox inconclusive (no result: hERG WT inh, KCNH2 3.1 block, MCF10A rereplic, SW480 rereplic)
CCn1ncc(Br)c1C(=O)Nc1ccc(F)cc1F	MCF10A rereplic 16µM, SW480 rereplic 21µM, KB-V1 MDR tox inconclusive
COc1ccccc1N(C)S(=O)(=O)c1ccc(Cl)c(C(=O)NNC(=O)c2ccccc2O)c1	KB-3-1 tox inconclusive
O=C(NCCc1ccco1)c1cc(COc2cccc(C(F)(F)F)c2)on1	MCF10A rereplic inconclusive
CC(C)CNC(=O)C1C(=O)Nc2ccccc2C(=O)N1C1CCCCC1 (stereo unspecified)	none (no result: hERG WT inh, KCNH2 3.1 block, MCF10A rereplic, SW480 rereplic)
CCOc1ccc(-c2cc(C(=O)NCc3cc(C(F)(F)F)cc(C(F)(F)F)c3)[nH]n2)c(C)c1	none (no result: hERG WT inh, KCNH2 3.1 block, MCF10A rereplic, SW480 rereplic)
O=C(Nc1ccc2nc(-c3ccco3)c(-c3ccco3)nc2c1)N1CCCCCC1	MCF10A rereplic 18µM, SW480 rereplic inconclusive, KB-V1 MDR tox inconclusive
COCc1cc(C)nc2sc(C(=O)Nc3ccccc3Br)c(N)c12	MCF10A rereplic inconclusive, SW480 rereplic 1.8µM
